Assay outcomes as filed in PubChem.
H9c2 TAG inh: reduces triacylglycerol accumulation in H9c2 cells; actives 0.66% (n = 230,000); inhibition, % at 12.5 µM; AID 651582; Nile Red lipid (TAG) fluorescence; cells loaded with 200 µM oleic acid;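 active = pattern-corrected inhibition of lipid staining of at least 50% with the nuclear-stain viability signal not falling by more than 50%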
hiPSC survival: enhancers of human iPSC single-cell survival. hiPSC single-cell survival, ATPlite luminescence; 100% = ROCK inhibitor wells, 0% = DMSO. survival enhancement, % at 20 µM. actives 0.044% (n = 360,000); in the data active = survival enhancement above about 18%;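 also: cells exposed to compounds for 16 hours before the ATP read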
MIN6 prolif: inducers of beta-cell replication in MIN6 cells | proliferation, % at 10 µM | actives 0.29% (n = 330,000) | MIN6 cells proliferation, ATPlite luminescence, 48 h; cells starved in 0.2% serum; 100% = growth in 10% serum;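 active = compounds whose signal lies at least 3.5 SD above the mean of all wells on their plate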
Large screens that a line does not name were inactive. A selection: hits, their analogues and other compounds. The true share with any hit is near 0.71%.

CN(C)CC/C=C1\c2ccc(F)cc2Sc2cc(F)c(Cl)cc21	H9c2 TAG inh 61
CCCCCCN1C[C@@H](O)[C@H](n2cc(COC(=O)c3ccccc3)nn2)C[C@@H]1c1ccc(C)cc1	none (no result: MIN6 prolif)
O=C(Nc1nc(-c2ccccn2)cs1)c1ccc(Cl)s1	H9c2 TAG inh 54
Cc1noc(C)c1COc1ccccc1C(=O)N1CCN(S(=O)(=O)c2ccc(C(C)C)cc2)CC1	none (no result: MIN6 prolif)
CC(C)(C)c1ccc(C(=O)NCCC(=O)Nc2cc(Cl)ccc2N2CCOCC2)cc1	H9c2 TAG inh 57
COc1ccc(CCNC(=O)c2ccc(F)c(S(=O)(=O)N3CCCCC3)c2)cc1	none (no result: MIN6 prolif)
CN(C)CC/C=C1\c2ccccc2Sc2cc(F)c(Cl)cc21	H9c2 TAG inh 62
COc1ccc(-c2sc3ccccc3c2-c2ccc(OCCN(C)C)cc2)cc1	H9c2 TAG inh 63
Cc1ccsc1C(=O)N1CCC1(C)C(=O)NCCC#N (stereo unspecified)	none (no result: MIN6 prolif)
Cc1cc(C)c2c(c1)/C(=N/NC(=O)c1ccc(O)cc1)CCC2	none
COc1ccc(-c2coc3c(C(=O)Nc4cccc(C(C)=O)c4)cccc23)c(C)c1	none (no result: MIN6 prolif)
CNc1cccc(-c2cc(OC)ccc2OC)n1	none (no result: MIN6 prolif)
Cc1cc(C)c2sc(N(CCCN(C)C)C(=O)c3ccc(S(=O)(=O)N4CCc5ccccc5C4)cc3)nc2c1	H9c2 TAG inh 54
Cc1ccc2nc(-c3ccc(NC(=S)NC4CC(C)(C)NC(C)(C)C4)cc3)sc2c1	H9c2 TAG inh 53
CN1OC[C@@H]2CN(Cc3ccccc3)[C@H](c3ccc(-n4ccnc4)cc3)C[C@@H]21	none (no result: H9c2 TAG inh, MIN6 prolif)
COc1cc2sc(-c3ccccc3OC)c(-c3ccc(OCCN4CCCCC4)cc3)c2cc1OC	H9c2 TAG inh 81
CC(C)NC(=O)c1cc(C2CCCCN2C(=O)c2ccc(C#N)cc2)on1 (stereo unspecified)	none (no result: MIN6 prolif)
CCOC(=O)N1CCC(NC(=O)c2cc3c(-c4ccc(OC)c(OC)c4)nn(C)c3s2)CC1	none
CC(C)Oc1ccc(/C=N/NC(=O)C(CSCc2ccccc2)NC(=O)c2ccc([N+](=O)[O-])cc2)cc1 (stereo unspecified)	H9c2 TAG inh 54
Cc1ccc(C(=O)Nc2nc(-c3ccccn3)cs2)s1	none
O=S(=O)(c1ccc(Cl)cc1)N1CCCc2ccccc21	none
CN(C)CCOc1ccc(-c2c(-c3ccsc3)sc3ccccc23)cc1	none
CCOC(=O)[C@]12CCCC=C1N(Cc1ccc(Cl)cc1Cl)C(=O)[C@H](CC(=O)NCc1cccc3ccccc13)C2	none (no result: H9c2 TAG inh, MIN6 prolif)
c1ccc(CN2CCN(c3nc(NCc4ccco4)c4ccccc4n3)CC2)cc1	hiPSC survival 30 (no result: H9c2 TAG inh)
C[C@H](CO)N1C[C@H](C)[C@@H](CN(C)C(=O)c2cc(-c3ccccc3)on2)OCc2cn(nn2)CCCC1=O	none (no result: MIN6 prolif)
Cc1cc(S(=O)(=O)c2ccc(Cl)cc2)nc(S(=O)(=O)c2ccc(Cl)cc2)c1C#N	none (no result: MIN6 prolif)
Cn1c(-c2nonc2N)nc2ccccc21	none (no result: H9c2 TAG inh)
O=C(COc1cccc2ccccc12)N/N=C/c1ccccc1OCc1ccc(C(=O)O)cc1	none
CC(=O)N(C)C[C@@H]1Oc2ncc(Br)cc2C(=O)N([C@H](C)CO)C[C@@H]1C	none (no result: MIN6 prolif)
COc1cc(C(=O)Nc2sc3c(c2C(=O)NCc2ccco2)CCCC3)cc(OC)c1OC	none
COc1ccccc1-c1cc(C(=O)NC2CCN(C)CC2)c2ccc(Cl)c(C)c2n1	H9c2 TAG inh 103
O=C(CNC(=O)c1ccccc1)OC(C(=O)Nc1cc(C(F)(F)F)ccc1Cl)c1ccccc1 (stereo unspecified)	hiPSC survival 19
CC(C)Nc1nc(NCCOc2ccccc2)c2sccc2n1	none (no result: MIN6 prolif)
CSc1cccc(NC(=S)N(CCCN2CCCC2)Cc2cccn2Cc2ccc(Cl)cc2)c1	H9c2 TAG inh 57
O=C(Nc1ccc(S(=O)(=O)N2CCOCC2)cc1)c1cc(S(=O)(=O)N2CCOCC2)ccc1Cl	none
Cc1nc2c(sc3nc4c(cc32)COC(C)(C)C4)c(=O)n1CC(=O)NCc1ccco1	none (no result: H9c2 TAG inh, MIN6 prolif)
Cc1ccc(-c2nc(NCc3ccco3)c3ccccc3n2)cc1	none (no result: H9c2 TAG inh)
CC(O)CNc1ccc(-c2n[nH]c(=O)c3ccccc23)cc1[N+](=O)[O-] (stereo unspecified)	none (no result: H9c2 TAG inh)
O=C1NC(=S)S/C1=C\C=C\c1ccc([N+](=O)[O-])o1	H9c2 TAG inh 51 (no result: MIN6 prolif)
O=C(CCl)N(c1ccccc1)c1c[nH]c2ccccc12	H9c2 TAG inh 79
COc1ccc(-c2sc3cc4c(cc3c2-c2ccc(OCCN3CCOCC3)cc2)OCO4)cc1	none
COc1ccc(C(=O)Nc2ccccc2C(=O)NCc2ccco2)cc1OC	none (no result: H9c2 TAG inh)
Nc1ccc(C(=O)N/N=C\c2cc(N=Nc3cccc4ccccc34)ccc2O)cc1	H9c2 TAG inh 56
CC(C)C(N)c1csc(Nc2ccc(S(C)(=O)=O)cc2)n1 (stereo unspecified)	none (no result: MIN6 prolif)
CCc1nc(Cl)c(C#N)c2c1CCCC2	none (no result: H9c2 TAG inh)
O=C(c1ccncc1)N1CCN(c2cc(-c3ccccc3)nc3cc(-c4cccc(Cl)c4)nn23)CC1	none (no result: MIN6 prolif)
CC1=C(C(=O)N2CCOCC2)CC(CC(=O)NCCc2ccccn2)C(=O)N1Cc1ccc(C(C)(C)C)cc1 (stereo unspecified)	none (no result: MIN6 prolif)
COC(=O)[C@@]1(Sc2ccc(C)cc2)CC(=O)N(C(=O)c2ccccc2)[C@@H]1c1ccccc1	none (no result: H9c2 TAG inh, MIN6 prolif)
Cc1ccccc1OCC(=O)Nn1c(COc2ccccc2)nc2ccccc2c1=O	none
Cc1c(/C=N/Nc2nc3ccccc3[nH]2)c2ccccc2n1C	H9c2 TAG inh 62
COc1ccc(CN(C)CCCn2cnc3c(OC)ncnc32)cc1OC	hiPSC survival 25 (no result: MIN6 prolif)
COc1ccc(NC(=O)/C(Cl)=C(/Cl)S(=O)(=O)Cc2ccc(C)cc2)cn1	hiPSC survival 23 (no result: MIN6 prolif)
COc1cc(OC)c(C(=O)OCC(=O)Nc2cccc(S(=O)(=O)NC3=NCCCCC3)c2)cc1OC	none (no result: MIN6 prolif)
CC(C)(C)c1ccc(CC(=O)N2CCC2(C)C(=O)NS(=O)(=O)c2ccccc2Cl)cc1 (stereo unspecified)	none (no result: MIN6 prolif)
Cc1c(Cl)ccc2c(C(=O)NCCN3CCCCC3)cc(-c3ccccn3)nc12	none
CC(=O)Nc1sc2c(c1-c1nc3ccccc3s1)CCN(C(C)C)C2	H9c2 TAG inh 92
OCCN1CCN(c2nc(NCc3ccco3)c3ccccc3n2)CC1	none
CCCCCC(=O)N1C[C@H](O)[C@@H](n2cc(C3CC3)nn2)C[C@@H]1c1ccc(C)cc1	none (no result: MIN6 prolif)
COc1ccccc1CN(C)C[C@@H]1OCc2cnnn2CCCC(=O)N([C@@H](C)CO)C[C@H]1C	none (no result: MIN6 prolif)
C#CCN1C=C(C(=O)OCC)C(C)N(Cc2ccccc2I)S1(=O)=O (stereo unspecified)	none (no result: MIN6 prolif)
Nc1nn(-c2ccccc2)c(N)c1N=Nc1cccc(F)c1	H9c2 TAG inh 54
CC(C)C1C(=O)N(Cc2cn(Cc3ccco3)nn2)CCS(=O)(=O)N1Cc1ccc(-c2ccc(F)cc2)cc1 (stereo unspecified)	none (no result: MIN6 prolif)
COCOCCn1cc(CN2CCS(=O)(=O)N(Cc3ccc(-c4ccc(Cl)c(Cl)c4)cc3)C(C)C2=O)nn1 (stereo unspecified)	none (no result: MIN6 prolif)
COC(=O)[C@]12CCCCC=C1N(Cc1cccc3ccccc13)C(=O)[C@H](CC(=O)NCCC(C)C)C2	none (no result: H9c2 TAG inh, MIN6 prolif)
COc1ccc(S(=O)(=O)NC(=O)C2(C)CCN2C(=O)c2cccc(F)c2)cc1 (stereo unspecified)	none (no result: MIN6 prolif)
COCCNC(=O)C1(C)CCCN(Cc2cn(C)c3ccccc23)C1 (stereo unspecified)	none (no result: MIN6 prolif)
COc1cccc(/C=N/Nc2nc3ccccc3[nH]2)c1O	H9c2 TAG inh 59
Cc1ccc(N=Nc2ccc(O)c3ncccc23)cc1	H9c2 TAG inh 87 (no result: MIN6 prolif)
Cc1nn(C)c2ncc(C(=O)c3ccccc3O)cc12	none (no result: H9c2 TAG inh)
CC1CCCN(C(=O)c2ccc3c(c2NCCO)C(=O)c2ccccc2C3=O)C1 (stereo unspecified)	H9c2 TAG inh 90
